The results in this text go back to PubChem BioAssay (NCI).

About 83,000 compounds went through this panel and 20% of them were active in at least one assay; those are over-represented in the sample as a whole.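 Cells were grown in 96-well plates and exposed to the test compound at a single concentration for 48 hours; results are reported as percent growth, with values below 10 considered active.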 Values without a mark were called inactive. Activity calls are given as the source filed them.

Test in all cases: NCI-60 one-dose screen, 48 h (100 = growth as untreated, 0 = no growth, -100 = all killed)
Common to all, as to settings: 10 µM

Experiment [1] deals with SK-MEL-2 melanoma.
Experiment [2] deals with UO-31 renal.
Experiment [3] concerns TK-10 renal.
Experiment [4] relates to ACHN renal.
The subject of experiment [5] is CAKI-1 renal.
Experiment [6] has as its system A498 renal.
In experiment [7] the test system is CCRF-CEM leukemia.
In experiment [8] the test system is MOLT-4 leukemia.
In experiment [9] the test system is SN12C renal.

For `CCCCCc1cc[n+](CC(=O)c2ccc(Cl)cc2)cc1`, the growth in [1] is 109%; in experiment [2] it was 91.2%; in experiment [3], 98.4%; in [4] it was 99%; in experiment [5], 92.5%; in experiment [6], 63.1%. The growth in [7] was 102%; in experiment [8], 92.7%.

`COc1ccc2nc(NC(=O)Nc3c(F)cccc3F)sc2c1`: the growth in [1] is 114%; in experiment [2], 102%; in experiment [3], 84.8%; in experiment [4], 106%; in [5], 104%; in experiment [6], 87.9%. Besides, the growth in experiment [7] was 96.1%; in experiment [8], 98.3%.

Regarding `COc1ccc(C2C=C(c3ccc(OC)c(OC)c3)N=C3SC=CN32)c(Br)c1` (stereo not given), the growth is 104% in [1]; 75% in experiment [9]; 67.9% in experiment [2]; 76.6% in experiment [4]; 71.5% in experiment [5]; 74% in experiment [6]. The values for the growth in experiment [7] and in experiment [8] were -2.4% (active) and 25.1%, respectively.

Take `C#Cc1ccc(-n2c(/C=C/c3cc(OC)c(OC)c(OC)c3)nc3ncccc3c2=O)cc1`: the growth in [1] was -2.4% (active); in experiment [2], 45.8%; in [3] it was 112%; in experiment [4] it was 60.5%; in experiment [5] it was 64.2%; in experiment [6], 24.5%. The results for the growth in experiment [7] and in experiment [8] were 55.9% and 65.2%, respectively.

`CCCCCC(=O)N1c2ccccc2NC2=C(C(=O)CC(c3ccc(OC)c(OC)c3)C2)C1c1ccc(C(F)(F)F)cc1` (stereo not given): the growth in experiment [1] is 47.8%; in experiment [9], 62%; in experiment [2], 44.9%; in experiment [3], 64.4%; in experiment [5], 65.6%; in experiment [6], 57.2%. The results for the growth in experiment [7] and in experiment [8] were 43.5% and 37%, respectively.

Regarding `FC(F)(F)c1ccc(-c2cnc(Br)nc2NC2CCCCCC2)cc1`, the growth in [1] was 13.2%; in experiment [9] it was 21.9%; in experiment [2] it was 34.7%; in experiment [3] it was 36.6%; in experiment [5] it was 72.6%; in experiment [6], 81.3%. Besides, the growth in [8] was 57%.

Consider `Clc1cc(Cl)c(Cl)c(-c2nc(-c3cccnc3)cs2)c1`, for which the growth in [1] is 99.3%; in experiment [9], 94.2%; in [3] it was 82.6%; in experiment [4] it was 61.5%; in [5], 48.7%; in experiment [6] it was 104%. Further, the growth is 62.6% in experiment [7] and 56.9% in experiment [8].

As for `O=NN(CCCl)C(=O)Nc1ccc(NC(=O)N(CCCl)N=O)cc1`, the growth in experiment [1] was 129%; in [9], 90.7%; in [2] it was 96.6%; in experiment [3] it was 114%; in experiment [5] it was 100%; in experiment [6], 67.1%. For the same compound, the growth in experiment [7] is 102%; in experiment [8], 97.2%.

`COc1cc(CSc2nc3ccc(Cl)cc3c(=O)n2Cc2ccccc2)cc(OC)c1OC`: the growth in [1] was 21.4%; in [9], 38.6%; in experiment [2] it was 27.1%; in experiment [4] it was 40.3%; in [5] it was 26.7%; in experiment [6] it was 24%. In addition, the growth in experiment [7] was 28.5%; in experiment [8] it was 29.4%.

Regarding `Fc1ccc2[nH]c3c(NCCCN4CCOCC4)ncnc3c2c1`, the growth was 65.7% in [1]; 63.8% in experiment [9]; 45.9% in [2]; 23.9% in experiment [4]; 25.2% in [5]; 130% in experiment [6]. The values for the growth in [7] and in experiment [8] were 74.7% and 83.1%, respectively.

Consider `O=C(Cn1ccc(=O)[nH]c1=O)c1ccc([N+](=O)[O-])o1`, for which the growth in experiment [1] was 101%; in [9], 108%; in [2] it was 109%; in experiment [3], 63.3%; in experiment [5], 105%; in experiment [6], 115%. Also, the growth was 83% in [7] and 106% in experiment [8].

Regarding `CCSc1nc2c([nH]1)c(=O)n(C)c(=S)n2C`, the growth was 111% in experiment [1]; 107% in experiment [9]; 98.2% in [2]; 102% in [4]; 100% in [5]; 108% in [6]. Moreover, the growth in [7] is 100%; in experiment [8], 108%.

Regarding `CC(Oc1ccc(Cl)cc1)c1ccccc1` (stereo not given), the growth in experiment [1] was 112%; in experiment [9] it was 98.1%; in experiment [2], 77.6%; in [4], 125%; in experiment [5] it was 96.5%; in [6] it was 119%. The growth in [8] was 87.3%.

In the case of `Cc1cc(/C=C2\SC(=Nc3ccccc3)N(C3CCCC3)C2=O)c(C)n1-c1ccc(Cl)cc1`, the growth was -77.3% (active) in experiment [1]; -51.4% (active) in experiment [9]; -91.9% (active) in experiment [2]; -90.9% (active) in experiment [3]; -59.9% (active) in experiment [5]; -88.3% (active) in experiment [6]. For the same compound, the growth in [7] is -9.97% (active); in experiment [8], -18% (active).
